What all share (experiment): DAPPL (digital affinity profiling via proximity ligation, sequencing); 10 mM Tris-HCl pH 7.5, 50 mM NaCl, 1 mM DTT, 4% glycerol, room temperature, 30 min; GST-TFs on glutathione beads, 16-mer random dsDNA library, 0.1% formaldehyde crosslink after washing; high values mean tight binding
The target in test [1] is T1, FLI1 (Homo sapiens, UniProt Q01543 1-452).
T1 sequence: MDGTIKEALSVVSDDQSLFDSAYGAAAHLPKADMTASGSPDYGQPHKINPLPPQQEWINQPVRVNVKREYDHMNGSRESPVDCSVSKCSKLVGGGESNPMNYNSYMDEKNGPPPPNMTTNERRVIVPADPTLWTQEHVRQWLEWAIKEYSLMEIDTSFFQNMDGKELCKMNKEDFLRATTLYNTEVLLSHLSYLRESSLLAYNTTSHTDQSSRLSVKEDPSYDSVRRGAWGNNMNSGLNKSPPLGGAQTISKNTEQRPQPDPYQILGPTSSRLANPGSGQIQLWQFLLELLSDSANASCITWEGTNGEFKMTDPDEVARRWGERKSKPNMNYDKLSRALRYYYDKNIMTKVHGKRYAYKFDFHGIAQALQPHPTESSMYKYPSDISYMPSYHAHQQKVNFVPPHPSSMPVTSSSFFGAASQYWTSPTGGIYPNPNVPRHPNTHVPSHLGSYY
To be noted: protein: recombinant; tags: N-terminal GST; dsDNA, one strand shown. A digest of the protocol:
(§1)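 In yeast, human transcription factors were expressed with a GST fusion, then pulled down on glutathione beads and given DNA barcodes. Pooled with a tag-only sample, they were exposed to 200 nmole of a 16-mer random double-stranded DNA library (Tris/NaCl/DTT/glycerol buffer, room temperature, 30 min), washed, crosslinked with 0.1% formaldehyde, proximity-ligated using BsaI/T4 ligase for 1 h at 37 °C, PCR-amplified and read on an Illumina NextSeq500. Each hexamer's frequency of reads for a factor, divided by the matching frequency for the tag-only sample, gives the binding signal.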

Test [2] has as its target T2, ELK1 (Homo sapiens, UniProt P19419 1-428).
T2 sequence: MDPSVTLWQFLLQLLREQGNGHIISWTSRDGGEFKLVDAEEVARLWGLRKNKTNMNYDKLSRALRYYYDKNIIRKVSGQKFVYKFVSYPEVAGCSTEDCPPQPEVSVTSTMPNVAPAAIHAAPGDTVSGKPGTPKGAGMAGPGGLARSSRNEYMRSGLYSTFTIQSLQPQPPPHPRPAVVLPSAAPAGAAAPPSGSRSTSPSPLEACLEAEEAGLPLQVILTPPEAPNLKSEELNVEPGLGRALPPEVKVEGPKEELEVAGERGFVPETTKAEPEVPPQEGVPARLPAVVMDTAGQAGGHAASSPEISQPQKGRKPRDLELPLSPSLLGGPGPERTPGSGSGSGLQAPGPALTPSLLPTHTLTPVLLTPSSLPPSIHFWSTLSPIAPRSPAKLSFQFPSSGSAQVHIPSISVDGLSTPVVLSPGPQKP
The conditions noted are these: protein: recombinant; tags: N-terminal GST; dsDNA, one strand shown. Summed up: as §1

Test [3] has as its target T3, GABPA (Homo sapiens, UniProt Q06546 1-454).
T3 sequence: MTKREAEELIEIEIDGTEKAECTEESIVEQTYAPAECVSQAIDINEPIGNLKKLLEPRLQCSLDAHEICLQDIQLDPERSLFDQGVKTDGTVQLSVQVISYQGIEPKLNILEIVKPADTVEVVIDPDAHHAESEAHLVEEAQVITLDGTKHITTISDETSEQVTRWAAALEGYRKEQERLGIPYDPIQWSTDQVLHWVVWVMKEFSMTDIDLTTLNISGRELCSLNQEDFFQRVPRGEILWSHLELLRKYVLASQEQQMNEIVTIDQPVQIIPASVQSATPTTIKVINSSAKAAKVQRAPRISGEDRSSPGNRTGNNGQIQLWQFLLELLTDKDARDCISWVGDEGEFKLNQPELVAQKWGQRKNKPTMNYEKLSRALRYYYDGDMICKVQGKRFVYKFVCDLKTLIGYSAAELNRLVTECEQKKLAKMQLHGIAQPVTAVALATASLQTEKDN
The conditions noted are these: protein: recombinant; tags: N-terminal GST; dsDNA, one strand shown. Summed up:
as §1

Test [4] concerns the target T4, ERG (Homo sapiens, UniProt P11308 1-479).
T4 sequence: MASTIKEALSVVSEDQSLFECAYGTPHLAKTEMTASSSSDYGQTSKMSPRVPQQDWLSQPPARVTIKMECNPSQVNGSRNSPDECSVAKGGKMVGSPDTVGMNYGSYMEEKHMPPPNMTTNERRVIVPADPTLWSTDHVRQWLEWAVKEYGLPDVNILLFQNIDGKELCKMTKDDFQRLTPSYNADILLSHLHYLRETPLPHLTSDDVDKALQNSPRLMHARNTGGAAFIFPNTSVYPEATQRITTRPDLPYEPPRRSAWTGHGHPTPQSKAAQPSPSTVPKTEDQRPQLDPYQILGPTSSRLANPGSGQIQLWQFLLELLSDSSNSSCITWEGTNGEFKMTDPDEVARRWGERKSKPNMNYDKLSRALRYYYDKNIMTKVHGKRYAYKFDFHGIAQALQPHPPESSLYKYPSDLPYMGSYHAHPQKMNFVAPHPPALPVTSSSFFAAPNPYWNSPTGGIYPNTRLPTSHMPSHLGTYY
To be noted: protein: recombinant; tags: N-terminal GST; dsDNA, one strand shown. A digest of the protocol: as §1

For test [5], the target named is ELF1 (Homo sapiens, UniProt P32519 1-619). The conditions noted are these: protein: recombinant; tags: N-terminal GST; dsDNA, one strand shown. A digest of the protocol:
as §1

Test [6] has as its target T5, EHF (Homo sapiens, UniProt Q9NZC4 1-300).
T5 sequence: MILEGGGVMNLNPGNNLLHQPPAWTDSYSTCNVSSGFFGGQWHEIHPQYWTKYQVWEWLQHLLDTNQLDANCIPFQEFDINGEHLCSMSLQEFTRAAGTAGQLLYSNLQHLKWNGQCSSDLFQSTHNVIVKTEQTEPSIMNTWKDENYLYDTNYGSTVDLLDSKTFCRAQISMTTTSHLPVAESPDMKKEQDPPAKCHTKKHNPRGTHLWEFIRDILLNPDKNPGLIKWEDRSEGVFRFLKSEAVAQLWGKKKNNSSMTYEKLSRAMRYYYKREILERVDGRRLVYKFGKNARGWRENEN
To be noted: protein: recombinant; tags: N-terminal GST; dsDNA, one strand shown. Summed up:
as §1

For test [7], the target named is SPI1 (Homo sapiens, UniProt P17947 1-270). The conditions noted are these: protein: recombinant; tags: N-terminal GST; dsDNA, one strand shown. A digest of the protocol: as §1
Test [8] deals with SPIB (Homo sapiens, UniProt Q01892 1-262). The conditions noted are these: protein: recombinant; tags: N-terminal GST; dsDNA, one strand shown. Summed up:
as §1

Test [9] deals with T6, FEV (Homo sapiens, UniProt Q99581 1-238).
T6 sequence: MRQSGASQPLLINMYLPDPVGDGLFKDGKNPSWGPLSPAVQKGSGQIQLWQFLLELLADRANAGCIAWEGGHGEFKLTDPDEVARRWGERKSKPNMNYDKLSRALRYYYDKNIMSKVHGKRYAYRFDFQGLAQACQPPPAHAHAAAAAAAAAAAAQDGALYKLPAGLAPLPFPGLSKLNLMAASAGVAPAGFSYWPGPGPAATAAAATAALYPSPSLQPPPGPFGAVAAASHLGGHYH
To be noted: protein: recombinant; tags: N-terminal GST; dsDNA, one strand shown. Summed up: as §1

Test [10] concerns the target ETV5 (Homo sapiens, UniProt P41161 1-510). The conditions noted are these: protein: recombinant; tags: N-terminal GST; dsDNA, one strand shown. A digest of the protocol: as §1
The target in test [11] is HSF1 (Homo sapiens, UniProt Q00613 1-529). To be noted: protein: recombinant; tags: N-terminal GST; chain copies: 3; dsDNA, one strand shown. A digest of the protocol:
as §1

Test [12] has as its target T7, SPIC (Homo sapiens, UniProt Q8N5J4 1-248).
T7 sequence: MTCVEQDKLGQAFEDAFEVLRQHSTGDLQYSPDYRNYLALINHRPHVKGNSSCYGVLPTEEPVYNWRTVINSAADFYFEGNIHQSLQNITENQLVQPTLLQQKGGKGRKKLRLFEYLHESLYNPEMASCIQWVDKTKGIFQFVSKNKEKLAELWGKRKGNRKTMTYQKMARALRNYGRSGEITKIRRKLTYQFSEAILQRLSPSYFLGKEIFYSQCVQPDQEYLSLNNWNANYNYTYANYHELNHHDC
To be noted: protein: recombinant; tags: N-terminal GST; dsDNA, one strand shown. Summed up:
as §1

Test [13] has as its target ELF4 (Homo sapiens, UniProt Q99607 1-663). The conditions noted are these: protein: recombinant; tags: N-terminal GST; dsDNA, one strand shown. Summed up:
as §1

In test [14] the target is T8, ELK4 (Homo sapiens, UniProt P28324-2 1-405).
T8 sequence: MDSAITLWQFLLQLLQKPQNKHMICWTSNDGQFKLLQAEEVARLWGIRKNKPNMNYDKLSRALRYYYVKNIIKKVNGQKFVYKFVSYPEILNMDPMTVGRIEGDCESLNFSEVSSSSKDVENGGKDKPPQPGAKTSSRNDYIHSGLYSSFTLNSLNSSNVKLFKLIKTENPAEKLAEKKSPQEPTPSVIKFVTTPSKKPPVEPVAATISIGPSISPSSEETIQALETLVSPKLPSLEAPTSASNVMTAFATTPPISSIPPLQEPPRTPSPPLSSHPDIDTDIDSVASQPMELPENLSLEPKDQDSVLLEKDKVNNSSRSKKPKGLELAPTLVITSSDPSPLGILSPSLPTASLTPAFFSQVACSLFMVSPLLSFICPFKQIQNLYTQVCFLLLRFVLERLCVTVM
To be noted: protein: recombinant; tags: N-terminal GST; dsDNA, one strand shown. A digest of the protocol:
as §1

Test [15] has as its target T9, ETV2 (Homo sapiens, UniProt O00321 1-342).
T9 sequence: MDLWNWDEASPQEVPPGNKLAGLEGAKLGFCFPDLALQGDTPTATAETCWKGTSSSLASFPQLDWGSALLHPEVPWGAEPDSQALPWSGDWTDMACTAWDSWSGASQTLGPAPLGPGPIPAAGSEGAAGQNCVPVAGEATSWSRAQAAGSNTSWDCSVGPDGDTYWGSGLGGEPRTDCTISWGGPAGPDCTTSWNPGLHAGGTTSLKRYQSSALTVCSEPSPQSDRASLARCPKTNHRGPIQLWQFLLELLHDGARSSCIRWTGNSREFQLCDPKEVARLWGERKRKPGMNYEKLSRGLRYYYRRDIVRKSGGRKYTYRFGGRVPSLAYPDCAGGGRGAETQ
To be noted: protein: recombinant; tags: N-terminal GST; dsDNA, one strand shown. A digest of the protocol:
as §1

Test [16] concerns the target T10, ELF3 (Homo sapiens, UniProt P78545 1-371).
T10 sequence: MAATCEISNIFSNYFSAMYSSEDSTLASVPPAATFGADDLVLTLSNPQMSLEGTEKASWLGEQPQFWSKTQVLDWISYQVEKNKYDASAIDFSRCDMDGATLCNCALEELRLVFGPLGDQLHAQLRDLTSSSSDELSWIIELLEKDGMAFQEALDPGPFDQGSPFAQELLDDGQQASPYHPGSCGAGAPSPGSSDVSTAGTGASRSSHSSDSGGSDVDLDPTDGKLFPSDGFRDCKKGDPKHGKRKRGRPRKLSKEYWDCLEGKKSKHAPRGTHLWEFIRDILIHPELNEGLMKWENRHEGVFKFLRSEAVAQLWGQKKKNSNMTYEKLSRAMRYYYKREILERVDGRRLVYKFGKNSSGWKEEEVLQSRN
The conditions noted are these: protein: recombinant; tags: N-terminal GST; dsDNA, one strand shown. A digest of the protocol:
as §1

The target of test [17] is CRX (Homo sapiens, UniProt O43186 1-299). To be noted: protein: recombinant; tags: N-terminal GST; dsDNA, one strand shown. Summed up:
as §1

For test [18], the target named is ETV1 (Homo sapiens, UniProt P50549 1-477). To be noted: protein: recombinant; tags: N-terminal GST; dsDNA, one strand shown. A digest of the protocol:
as §1

ETV1, sequence (P50549 whole entry): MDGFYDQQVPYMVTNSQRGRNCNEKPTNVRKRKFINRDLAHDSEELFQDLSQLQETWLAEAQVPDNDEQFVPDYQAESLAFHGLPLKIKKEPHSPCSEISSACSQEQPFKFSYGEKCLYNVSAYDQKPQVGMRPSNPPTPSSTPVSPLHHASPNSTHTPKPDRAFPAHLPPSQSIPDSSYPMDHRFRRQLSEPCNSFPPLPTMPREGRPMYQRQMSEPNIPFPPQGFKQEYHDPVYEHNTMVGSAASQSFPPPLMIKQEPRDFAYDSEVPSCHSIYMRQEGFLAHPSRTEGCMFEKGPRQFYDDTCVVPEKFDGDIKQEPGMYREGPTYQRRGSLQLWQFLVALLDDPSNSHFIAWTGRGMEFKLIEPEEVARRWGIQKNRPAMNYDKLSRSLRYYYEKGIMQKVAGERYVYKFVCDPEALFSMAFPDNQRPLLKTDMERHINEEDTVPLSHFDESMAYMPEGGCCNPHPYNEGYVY
SPIB, sequence (Q01892 whole entry): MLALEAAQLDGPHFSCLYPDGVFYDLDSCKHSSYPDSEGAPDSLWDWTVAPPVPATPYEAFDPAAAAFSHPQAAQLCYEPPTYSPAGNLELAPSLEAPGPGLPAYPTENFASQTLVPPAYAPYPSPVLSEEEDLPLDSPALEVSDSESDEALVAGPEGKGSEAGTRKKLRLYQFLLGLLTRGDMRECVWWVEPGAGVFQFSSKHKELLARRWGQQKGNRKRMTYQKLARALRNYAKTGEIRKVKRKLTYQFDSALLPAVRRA
ELF1, sequence (P32519 whole entry): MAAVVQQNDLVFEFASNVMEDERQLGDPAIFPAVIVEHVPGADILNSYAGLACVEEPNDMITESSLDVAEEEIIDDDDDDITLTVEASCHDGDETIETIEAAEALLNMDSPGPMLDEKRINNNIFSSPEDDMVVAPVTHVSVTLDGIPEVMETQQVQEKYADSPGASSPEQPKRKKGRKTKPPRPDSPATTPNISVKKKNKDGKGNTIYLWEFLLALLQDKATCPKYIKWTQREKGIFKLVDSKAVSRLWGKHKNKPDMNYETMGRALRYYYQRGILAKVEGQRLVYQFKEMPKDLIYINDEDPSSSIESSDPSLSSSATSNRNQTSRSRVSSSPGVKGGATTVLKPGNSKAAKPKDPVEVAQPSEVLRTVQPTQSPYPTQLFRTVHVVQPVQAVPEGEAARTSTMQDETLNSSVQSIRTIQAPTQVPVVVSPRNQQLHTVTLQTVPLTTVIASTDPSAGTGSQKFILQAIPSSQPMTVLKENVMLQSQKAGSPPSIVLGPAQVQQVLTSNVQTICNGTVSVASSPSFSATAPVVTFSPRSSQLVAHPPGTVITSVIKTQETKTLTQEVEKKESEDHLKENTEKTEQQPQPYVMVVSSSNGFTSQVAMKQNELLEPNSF
ELF4, sequence (Q99607 whole entry): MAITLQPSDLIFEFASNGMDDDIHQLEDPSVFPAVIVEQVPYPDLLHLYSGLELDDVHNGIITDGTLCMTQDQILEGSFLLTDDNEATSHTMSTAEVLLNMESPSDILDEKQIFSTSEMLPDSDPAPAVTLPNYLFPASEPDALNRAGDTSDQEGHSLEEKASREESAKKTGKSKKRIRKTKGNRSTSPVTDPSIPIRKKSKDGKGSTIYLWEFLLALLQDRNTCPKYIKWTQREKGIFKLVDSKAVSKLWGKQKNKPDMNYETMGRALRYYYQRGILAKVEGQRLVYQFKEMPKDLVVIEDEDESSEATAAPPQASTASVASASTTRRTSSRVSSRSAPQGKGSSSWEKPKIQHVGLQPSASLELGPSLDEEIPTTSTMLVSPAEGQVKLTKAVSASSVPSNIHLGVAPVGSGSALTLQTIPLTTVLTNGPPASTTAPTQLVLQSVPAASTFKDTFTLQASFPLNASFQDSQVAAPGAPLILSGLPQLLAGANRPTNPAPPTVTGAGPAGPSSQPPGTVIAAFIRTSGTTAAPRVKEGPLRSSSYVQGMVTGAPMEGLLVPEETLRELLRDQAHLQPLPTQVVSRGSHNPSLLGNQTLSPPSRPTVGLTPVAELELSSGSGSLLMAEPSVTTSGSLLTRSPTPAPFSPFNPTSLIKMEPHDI
ETV5, sequence (P41161 whole entry): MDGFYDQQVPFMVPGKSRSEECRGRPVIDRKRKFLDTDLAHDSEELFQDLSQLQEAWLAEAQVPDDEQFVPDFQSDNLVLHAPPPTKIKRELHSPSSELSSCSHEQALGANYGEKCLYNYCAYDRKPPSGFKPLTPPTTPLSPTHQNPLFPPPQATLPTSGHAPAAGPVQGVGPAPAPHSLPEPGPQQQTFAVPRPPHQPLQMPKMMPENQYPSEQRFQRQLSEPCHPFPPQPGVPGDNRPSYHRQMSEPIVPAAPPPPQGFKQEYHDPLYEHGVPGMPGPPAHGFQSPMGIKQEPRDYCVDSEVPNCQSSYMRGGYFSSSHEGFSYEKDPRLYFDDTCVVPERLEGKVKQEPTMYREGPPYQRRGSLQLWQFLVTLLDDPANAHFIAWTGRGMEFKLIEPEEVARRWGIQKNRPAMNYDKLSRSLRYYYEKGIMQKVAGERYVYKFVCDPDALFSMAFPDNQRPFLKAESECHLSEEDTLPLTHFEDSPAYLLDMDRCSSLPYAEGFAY
HSF1, sequence (Q00613 whole entry): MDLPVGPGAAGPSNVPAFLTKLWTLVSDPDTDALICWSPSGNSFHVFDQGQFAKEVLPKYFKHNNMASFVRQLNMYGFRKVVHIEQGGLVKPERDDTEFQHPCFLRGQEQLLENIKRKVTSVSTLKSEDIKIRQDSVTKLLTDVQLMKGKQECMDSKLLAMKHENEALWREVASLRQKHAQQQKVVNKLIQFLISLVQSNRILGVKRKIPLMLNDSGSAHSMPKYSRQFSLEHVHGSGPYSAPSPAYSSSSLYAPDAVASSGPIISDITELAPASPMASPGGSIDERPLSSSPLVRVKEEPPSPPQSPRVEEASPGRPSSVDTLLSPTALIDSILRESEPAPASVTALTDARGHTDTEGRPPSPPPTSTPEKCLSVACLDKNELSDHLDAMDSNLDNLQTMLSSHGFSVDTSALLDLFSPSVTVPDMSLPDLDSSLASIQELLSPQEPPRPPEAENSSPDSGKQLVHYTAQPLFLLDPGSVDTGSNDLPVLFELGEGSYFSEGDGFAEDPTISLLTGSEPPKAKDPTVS
CRX, sequence (O43186 whole entry): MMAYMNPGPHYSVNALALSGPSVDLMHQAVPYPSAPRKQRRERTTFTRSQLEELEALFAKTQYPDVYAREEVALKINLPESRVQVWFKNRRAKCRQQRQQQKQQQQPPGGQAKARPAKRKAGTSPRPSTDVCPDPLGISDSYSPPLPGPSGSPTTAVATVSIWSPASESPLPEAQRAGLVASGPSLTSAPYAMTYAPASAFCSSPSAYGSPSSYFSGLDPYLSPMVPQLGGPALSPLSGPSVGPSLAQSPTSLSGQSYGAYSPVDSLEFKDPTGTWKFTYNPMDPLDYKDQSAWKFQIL

In the case of AGGCTC, the binding signal in test [1] was 1.04 fold enrichment (6-mer frequency, TF over GST control); in test [2], 1.03 fold enrichment (6-mer frequency, TF over GST control); in test [3], 1.12 fold enrichment (6-mer frequency, TF over GST control); in [4], 1.06 fold enrichment (6-mer frequency, TF over GST control); in test [5], 1.12 fold enrichment (6-mer frequency, TF over GST control); in test [6] it was 1.08 fold enrichment (6-mer frequency, TF over GST control). Also, the binding signal in [7] is 1.02 fold enrichment (6-mer frequency, TF over GST control); in test [8], 1.03 fold enrichment (6-mer frequency, TF over GST control); in test [9], 1.06 fold enrichment (6-mer frequency, TF over GST control); in test [10] it was 1.02 fold enrichment (6-mer frequency, TF over GST control); in [11] it was 1.14 fold enrichment (6-mer frequency, TF over GST control); in test [12] it was 1.15 fold enrichment (6-mer frequency, TF over GST control). Moreover, the binding signal in test [13] was 1.07 fold enrichment (6-mer frequency, TF over GST control); in test [14] it was 1.06 fold enrichment (6-mer frequency, TF over GST control); in test [15] it was 1.01 fold enrichment (6-mer frequency, TF over GST control); in test [16], 1.02 fold enrichment (6-mer frequency, TF over GST control); in [17], 1.29 fold enrichment (6-mer frequency, TF over GST control); in test [18], 1.06 fold enrichment (6-mer frequency, TF over GST control).

Values taken from PMC7862700, “An all-to-all approach to the identification of sequence-specific readers for epigenetic DNA modifications on cytosine”.
